Screens: PubChem, several laboratories
PGE2 EP2 inh = human EP2 receptor antagonists, primary screen, TR-FRET cAMP, C6 glioma cells; Prostaglandin E2 receptor EP2 subtype (Homo sapiens), P43116; C6 glioma cells expressing human EP2; cells stimulated with saturating PGE2; inhibition, % at 25 µM; actives 0.52% (n = 260,000); AID 1422, 2008;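 active = percent inhibition above 40 after rounding to a whole number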;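 also: rat C6 glioma host cells with rolipram phosphodiesterase inhibitor present; the protocol text gives 20 µM as final concentration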
S1P4 ag = S1P4 receptor agonists, primary screen, cell-based; Sphingosine 1-phosphate receptor 4 (Homo sapiens), O95977; S1P4-expressing cell line, agonist reporter assay; activation, % at 4.98 µM; actives 0.35% (n = 220,000); in the data active = activation above about 11%;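 also: 0% = DMSO vehicle and 100% = reference agonist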
EP2 modulator = EP2 receptor modulators, cAMP readout, primary screen, cell-based, HTRF cAMP, PGE2 stimulation; EP2-expressing cells, cAMP HTRF FRET, PGE2 co-stimulation; Prostaglandin E2 receptor EP2 subtype (Homo sapiens), P43116; induction, % at 25 µM; actives 0.83% (n = 260,000);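 active = compounds whose cAMP rise, as percent of the full-agonist control response, exceeds 60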;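 also: rat C6 glioma line stably carrying human EP2 under a CMV promoter; the protocol text gives 20 µM as final concentration; 100% = response of wells given 1 µM PGE2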
S1P3 antagonist = S1P3 receptor antagonists, primary screen, cell-based; Sphingosine 1-phosphate receptor 3 (Homo sapiens), Q99500; CHO S1P3 NFAT-BLA reporter, FRET fluorescence, antagonist mode; inhibition, % at 4.98 µM; actives 0.27% (n = 170,000); AID 485, 2006;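 active = inhibition above the plate cutoff, the mean inhibition of test wells on that plate plus 3 SD, cut at about 28% in these data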;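 also: cells challenged with S1P at its EC80 of 0.8 µM; blue over green emission ratio from cleaved BLA substrate after 4 h stimulation; 0% = S1P-stimulated wells and 100% = unstimulated DMSO-only wells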
Target sequence (Q99500 whole entry, looked up): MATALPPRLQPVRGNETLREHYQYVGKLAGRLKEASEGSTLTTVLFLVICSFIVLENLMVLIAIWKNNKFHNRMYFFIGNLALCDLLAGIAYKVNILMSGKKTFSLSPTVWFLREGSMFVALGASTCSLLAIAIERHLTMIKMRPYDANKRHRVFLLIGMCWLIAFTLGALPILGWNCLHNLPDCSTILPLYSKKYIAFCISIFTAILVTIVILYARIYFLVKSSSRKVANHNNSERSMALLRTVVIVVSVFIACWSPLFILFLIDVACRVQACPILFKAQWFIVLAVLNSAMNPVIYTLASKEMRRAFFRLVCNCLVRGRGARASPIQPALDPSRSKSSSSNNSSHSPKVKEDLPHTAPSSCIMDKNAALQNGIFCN
S1P4 antagonist = S1P4 receptor antagonists, primary screen, cell-based | Sphingosine 1-phosphate receptor 4 (Homo sapiens), O95977 | S1P4-expressing cells, antagonist mode, reporter read-out | inhibition, % at 4.98 µM | actives 0.26% (n = 220,000) | AID 1510, 2009; in the data active = inhibition above about 29%;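 also: 0% = wells stimulated with agonist and 100% = vehicle wells without agonist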
INS promoter inh = inhibitors of insulin promoter-driven GFP, primary screen, imaging, TRM-6 cells (human fetal islet line), eGFP reporter, cell count | reporter expression induced with tamoxifen | actives 0.9% (n = 130,000) | inhibition, % at 2 µM;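 active = inhibition above the mean plus 3 SD, with well images judged a real hit on visual review, cut at about 60% in these data, passing the limit was not always enough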
* hit, by the source's call; nt = no result given; ! = repeats disagree. Sampled rows, rich in hits. Any-hit rate of the full collection: about 2.4%.

SMILES	PGE2 EP2 inh	S1P4 ag	EP2 modulator	S1P3 antagonist	S1P4 antagonist	INS promoter inh
O=C1C=C(c2ccccc2)C(=O)N1Nc1ccccc1	84*	-3	-42	nt	28	-21
COc1ccc2c(Cc3c4ccccc4cc4ccccc34)cncc2c1O	40*	nt	28	nt	nt	nt
O=C1c2ccccc2C(=O)N1c1ccc(Cc2ccc(N3C(=O)c4ccccc4C3=O)cc2)cc1	49*	nt	15	nt	nt	nt
CN(/N=C/c1cccnc1)C1=NS(=O)(=O)c2ccccc21	5	3	0	3	0	-74
CC(=O)NC(CSc1cc(C)nc2ccc(Br)cc12)C(=O)O (stereo unspecified)	12	1	64*	-6	-5	nt
Cc1ccccc1Nc1nc(CSc2nnnn2-c2ccccc2)cs1	10	-2	12	nt	-9	69*
CCCN1Cc2cccc(C(=O)NCc3cccs3)c2C1=O	nt	-3	7	-13	8	65
O=C(Nc1ccccc1Cl)OCc1cncs1	3	-1	-18	-17	13	67*
O=c1c2c(-c3cccs3)csc2ncn1-c1ccc(Br)cc1	4	1	22	nt	-13	-34
CCN(c1ccccc1)S(=O)(=O)c1ccc(OCC(=O)Nc2cc(C)on2)cc1	12	1	10	nt	-13	-28
CCN(c1ccc(NS(=O)(=O)c2cc(Cl)ccc2Cl)cc1)C(C)C	5	2	42	-4	-11	69*
COc1ccc(-c2nc(SC)n(S(=O)(=O)c3ccccc3)n2)cc1	17	0	59	-2	-5	90*
C/C(=C\C(=O)C(F)(F)F)Nc1ccc(C(F)(F)F)cc1	6	-2	32	nt	3	41
COC(=O)c1sc(-c2ccc(Cl)cc2)cc1NC(=O)c1ccccc1C(=O)O	53*	2	-18	-2	3	nt
CC1Cc2cc(C(O)CN3CCN(c4ccccn4)CC3)ccc2O1 (stereo unspecified)	10	nt	-22	nt	nt	nt
COc1cc(CCc2ccc3c(c2)OCO3)oc(=O)c1	17	nt	63*	nt	nt	nt
Cc1cc(C)c(C#N)c(Oc2ccccc2)n1	13	1	24	nt	-19	-20
O=C(O)CCCn1cc(NC(=O)c2cc(F)c(F)cc2Cl)cn1	11	1	61*	3	-4	nt
COc1ccc(/C=C(/C(=O)c2cccs2)N2C=CC=CC2=C(C#N)C#N)cc1	31	3	-8	9	-18	nt
CC(O)CNc1nc2c(c(=O)n(C)c(=O)n2C)n1Cc1cccc(Br)c1 (stereo unspecified)	6	2	21	-58	-17	18
O=C1Nc2ccccc2C1(O)c1ccccc1 (stereo unspecified)	2	0	17	9	-19	nt
CCN1C(=O)N[C@@H](c2ccc(Br)cc2)C(C(=O)OC)=C1C	19	2	7	-3	8	65*
Cc1cc(C(C)(C)C)oc1C(=O)NCCCNC(=O)c1oc(C(C)(C)C)cc1C	7	2	61*!	nt	-9	10
COc1ccc2[nH]c(=O)c(CN(Cc3ccc(C)cc3)C(=O)Nc3ccccc3OC)cc2c1	8	nt	61*	nt	nt	nt
O=C(COc1ccc(S(=O)(=O)NCc2ccccc2)cc1Cl)N1CCCCC1	10	nt	-78	nt	nt	nt
SMILES	PGE2 EP2 inh	S1P4 ag	EP2 modulator	S1P3 antagonist	S1P4 antagonist	INS promoter inh
CCOc1ccc(C2/C(=C(\O)c3ccc(OC)c(OC)c3)C(=O)C(=O)N2c2cc(C)on2)cc1OC (stereo unspecified)	15	0	31	-8	-7	nt
C=CCNc1c2c(nc3nnnn13)CCCC2	7	-2	28	-7	-17	14
COc1ccc2nc(C)cc(SCC(NC(C)=O)C(=O)OC(C)C)c2c1 (stereo unspecified)	13	-2	14	1	7	nt
CCc1cc2cc3c(cc2nc1SCC(=O)Nc1ccc(OC)c(OC)c1)OCO3	10	nt	74*	nt	nt	nt
CN(C)c1ccc(CN(C)C2CCCCC2)cc1	5	-3	20	nt	6	-14
CN(C)c1ccc(NC(=O)CSc2nc(N)c(C(=O)Nc3ccc(N(C)C)cc3)s2)cc1	41*	2	-43	nt	-28	10
CC(C)N1CC=C2C(C1)C(c1ccc(Cl)cc1)C(C#N)=C(N)C2(C#N)C#N (stereo unspecified)	10	nt	79*	nt	nt	nt
CC1CCCC(C)N1C(=O)CN1CCC(O)(c2cccnc2)CC1 (stereo unspecified)	nt	nt	-14	nt	nt	nt
CCOC(=O)c1cc2sc(C)cc2n1CC(=O)NCc1ccc(OC)cc1	12	nt	14	nt	nt	nt
CCOC(=O)c1c(CSC(=N)N)n(-c2ccc(C)cc2)c2cc(Br)c(OC(C)=O)cc12	127*	-2	-43	nt	4	68
CC1CCCCN1CC(=O)Nc1ccccc1Sc1ccccc1 (stereo unspecified)	12	1	62*	-1	-3	12
Cc1nnc(N2C(=O)C(O)=C(C(=O)c3ccco3)C2c2ccc(C(C)(C)C)cc2)s1 (stereo unspecified)	57*	-4	12	nt	-10	7
Cc1cc2cc(CN(Cc3ccc4c(c3)OCO4)Cc3nnnn3C3CCCC3)c(=O)[nH]c2cc1C	2	0	64*	7	-2	nt
CC(C)CNc1nc2c(c(=O)n(C)c(=O)n2C)n1Cc1cccc(Br)c1	5	0	62*	nt	-6	53
N=C(N)S[C@@H]1c2ccccc2-c2cc([N+](=O)[O-])ccc21	48*	nt	-51	nt	nt	nt
O=C(O)CCCn1cc(NC(=O)c2cccc(F)c2)cn1	8	-1	12	-30	-2	-64
C(=C\c1nc(-c2cccnc2)no1)/c1ccccc1	9	2	-17	1	-11	70*
COc1ccccc1NC(=O)Cc1nnc(SCC(=O)Nc2ccccc2F)n1C	2	-3	0	-8	-7	0
O=S1(=O)CC2NC(=S)N(c3cccc(Br)c3)C2C1 (stereo unspecified)	6	0	70*	10	26	nt
c1cncc(CSc2nnc3c4ccccc4nc(C4CCCCC4)n23)c1	9	nt	65*	nt	nt	nt
COC(=O)C1CCN(C(=O)COc2cc3sc(C)nc3c3sccc23)CC1	5	1	-10	55*	12	57
CC(C)[C@]1(Cl)CC[C@H]2[C@]3(C)CCC[C@@](C)(C(=O)O)[C@H]3C[C@@H](Cl)[C@]2(Cl)[C@H]1Cl	48*	nt	35	nt	nt	nt
Cc1cccn2c(=O)c3cc(C(=O)NCc4ccco4)c(=N)n(CCCN4CCOCC4)c3nc12	9	nt	-69	nt	nt	nt
COc1ccc(C(=O)NC(=S)Nc2ccc(S(=O)(=O)Nc3nccs3)cc2)cc1	49*	nt	-121	nt	nt	nt
COc1ccccc1-c1cc(C(F)(F)F)n2nc(C(=O)O)c(Cl)c2n1	12	nt	-12	nt	nt	nt
Cc1ccc(/C=N/NC(=O)NC2CCCCC2)o1	13	3	2	-9	8	-13
COc1ccc([C@@H](Nc2ncccn2)c2cc3c(cc2O)OCO3)cc1	53*	nt	12	nt	nt	nt
Cc1ccc(C(=O)c2cc([N+](=O)[O-])ccc2N2CCOCC2)cc1	3	-2	12	-19	-15	-72
CC(=O)Nc1ccc(NC(=O)C(Cc2ccccc2)NC(=O)C2CCCCC2)cc1 (stereo unspecified)	4	1	17	10	2	64*
O=C(Nc1nc2cc3c(cc2s1)OCO3)c1ccco1	5	0	-8	1	-10	nt
